Here are results for 13 compounds from the supplement of paper PMC10646978.

± gives the standard deviation.

Common to all, as to conditions: modulator concentration 10 µM
For test [1], the system named is RAW-Dual (murine macrophage reporter line). In words: NF-kB reporter (SEAP) activity fold change vs agonist alone; higher = enhanced NF-kB activity. In outline:
(§1)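 Overnight stimulation with a PRR agonist followed pre-incubation for 1 hour at 37 °C with compound at 10 μM final. This was done in RAW-Dual murine macrophage reporter cells seeded at 50 000 per well in 384-well plates. NF-κB (SEAP, QUANTI-Blue absorbance at 620 nm) and IRF (Lucia luciferase, QUANTI-Luc luminescence) were read from the supernatant. Each reporter's fold change relative to the mean agonist-only control on the same plate was averaged over replicate plates.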

The test system is the same in test [2]. The test is described as follows: IRF reporter (Lucia luciferase) activity fold change vs agonist alone; higher = enhanced IRF activity. An outline of the steps:
as §1

For test [3] the test system is unchanged. The test is described as follows: viability score (confluency relative to resting cells, overnight) (fraction); higher = more viable, active = viable (0.7 or more). An outline of the steps:
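Confluency was the readout: RAW-Dual macrophages were imaged with IncuCyte after an overnight exposure to compound at 10 μM final. IncuCyte software produced two masks over all imaged wells. The viability score expresses confluency against resting cells, and both masks had to exceed 70% of resting cells for a compound to meet the cutoff.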

The mark [4] stands for this setting: agonist: CpG ODN 1826 0.5 ug/mL.

On to `O=c1cc(O)nc(SCc2c(F)c(F)c(F)c(F)c2F)[nH]1`, for which the NF-kB reporter in test [1] (setting [4]) is 1.01 ± 0.08; in test [1] (agonist: LPS 0.1 ug/mL), 0.913 ± 0.07; in test [1] (agonist: MPLA […]), 1.05 ± 0.049. For the same compound, the IRF reporter in test [2] (agonist: 3'3'-cGAMP 10 ug/mL) was 0.646 ± 0.066; in test [2] (agonist: LPS 0.1 ug/mL), 1.01 ± 0.1; in test [2] (agonist: MPLA […]), 1.03 ± 0.21. Moreover, in test [3], the viability score was 1 (active).
`COC(=O)C1=CN(CC2CCCO2)C=C(C(=O)OC)C1c1cccc(F)c1` (stereo unspecified): the values for the NF-kB reporter in test [1] (setting [4]), in test [1] (agonist: LPS 0.1 ug/mL) and in test [1] (agonist: MPLA […]) were 0.948 ± 0.21, 0.907 ± 0.084 and 1.05 ± 0.098, respectively. In addition, the IRF reporter was determined as 0.868 ± 0.026 in test [2] (agonist: 3'3'-cGAMP 10 ug/mL), 1.21 ± 0.19 in test [2] (agonist: LPS 0.1 ug/mL) and 1.18 ± 0.16 in test [2] (agonist: MPLA […]). The viability score in test [3] was 0.954 (active).
In the case of `CCOC(=O)C1=C(COCCN)NC(C)=C(C(=O)OC)C1c1ccccc1Cl` (stereo unspecified), the results for the NF-kB reporter in test [1] (setting [4]), in test [1] (agonist: LPS 0.1 ug/mL) and in test [1] (agonist: MPLA […]) were 0.533 ± 0.055, 0.899 ± 0.052 and 1.55 ± 0.14, respectively. In addition, the IRF reporter turned out to be 1.58 ± 0.1 in test [2] (agonist: 3'3'-cGAMP 10 ug/mL), 1.34 ± 0.12 in test [2] (agonist: LPS 0.1 ug/mL) and 1.13 ± 0.095 in test [2] (agonist: MPLA […]). Moreover, in test [3], the viability score was 0.589 (inactive).
Consider `CCOC(=O)c1c(C)n(-c2ccccc2)c2ccc(NS(=O)(=O)c3ccccc3)cc12`, for which the NF-kB reporter in test [1] (setting [4]) was found to be 0.959 ± 0.16; in test [1] (agonist: LPS 0.1 ug/mL), 0.95 ± 0.075; in test [1] (agonist: MPLA […]), 1.04 ± 0.087. Further, the IRF reporter was found to be 0.932 ± 0.029 in test [2] (agonist: 3'3'-cGAMP 10 ug/mL), 1.05 ± 0.13 in test [2] (agonist: LPS 0.1 ug/mL) and 1.21 ± 0.17 in test [2] (agonist: MPLA […]). In test [3], the viability score was 0.808 (active).
On to `OCCN(CCO)c1nc(N2CCCCC2)c2nc(N(CCO)CCO)nc(N3CCCCC3)c2n1`, for which the figures for the NF-kB reporter in test [1] (setting [4]), in test [1] (agonist: LPS 0.1 ug/mL) and in test [1] (agonist: MPLA […]) were 1.58 ± 0.22, 1.39 ± 0.35 and 1.06 ± 0.07, respectively. Besides, the IRF reporter in test [2] (agonist: 3'3'-cGAMP 10 ug/mL) is 0.502 ± 0.022; in test [2] (agonist: LPS 0.1 ug/mL), 1.18 ± 0.18; in test [2] (agonist: MPLA […]), 1.28 ± 0.17. Besides, in test [3], the viability score was 0.984 (active).
As for `O=C(c1cc(C(F)(F)F)cc(C(F)(F)F)c1)N1CCOCC1CO` (stereo unspecified), the NF-kB reporter in test [1] (setting [4]) was 0.94 ± 0.053; in test [1] (agonist: LPS 0.1 ug/mL), 1.03 ± 0.12; in test [1] (agonist: MPLA […]), 0.869 ± 0.099. In addition, the IRF reporter in test [2] (agonist: 3'3'-cGAMP 10 ug/mL) is 0.969 ± 0.072; in test [2] (agonist: LPS 0.1 ug/mL), 1.04 ± 0.092; in test [2] (agonist: MPLA […]) it was 0.989 ± 0.38. Further, the viability score in test [3] is 0.999 (active).
Take `CCOc1ccc(CN(CCc2ccc3c(c2)OCO3)Cc2cccc3ccccc23)cc1`: the NF-kB reporter was 0.73 ± 0.071 in test [1] (setting [4]), 0.888 ± 0.074 in test [1] (agonist: LPS 0.1 ug/mL) and 1.07 ± 0.074 in test [1] (agonist: MPLA […]). Further, the IRF reporter in test [2] (agonist: 3'3'-cGAMP 10 ug/mL) stood at 0.619 ± 0.061; in test [2] (agonist: LPS 0.1 ug/mL) it was 0.908 ± 0.045; in test [2] (agonist: MPLA […]), 1.04 ± 0.18. Also, the viability score in test [3] was 0.998 (active).
With `COc1ccc(C2CNC(=O)C2)cc1OC1CCCC1` (stereo unspecified), the NF-kB reporter in test [1] (setting [4]) stood at 2.76 ± 0.37; in test [1] (agonist: LPS 0.1 ug/mL), 2.2 ± 0.43; in test [1] (agonist: MPLA […]) it was 1.63 ± 0.1. Besides, the IRF reporter is 0.942 ± 0.03 in test [2] (agonist: 3'3'-cGAMP 10 ug/mL), 0.963 ± 0.18 in test [2] (agonist: LPS 0.1 ug/mL) and 1.17 ± 0.089 in test [2] (agonist: MPLA […]). The viability score in test [3] is 0.973 (active).
Consider `Cc1nccn1CC1CCc2c(c3ccccc3n2C)C1=O.Cl` (stereo unspecified), for which the values for the NF-kB reporter in test [1] (setting [4]), in test [1] (agonist: LPS 0.1 ug/mL) and in test [1] (agonist: MPLA […]) were 0.82 ± 0.2, 0.909 ± 0.28 and 0.84 ± 0.047, respectively. In addition, the IRF reporter in test [2] (agonist: 3'3'-cGAMP 10 ug/mL) was found to be 0.889 ± 0.051; in test [2] (agonist: LPS 0.1 ug/mL) it was 1.19 ± 0.23; in test [2] (agonist: MPLA […]), 1.22 ± 0.33. In addition, the viability score in test [3] is 0.638 (inactive).
With `O=C(NCc1ccco1)C(=Cc1ccc(-c2ccccc2Cl)o1)NC(=O)c1ccccc1`, the NF-kB reporter in test [1] (setting [4]) came out at 0.57 ± 0.044; in test [1] (agonist: LPS 0.1 ug/mL) it was 0.745 ± 0.052; in test [1] (agonist: MPLA […]) it was 0.791 ± 0.07. The IRF reporter in test [2] (agonist: 3'3'-cGAMP 10 ug/mL) was 0.476 ± 0.022; in test [2] (agonist: LPS 0.1 ug/mL) it was 0.859 ± 0.07; in test [2] (agonist: MPLA […]), 0.942 ± 0.11. For the same compound, the viability score in test [3] was 0.996 (active).
Consider `CC(C)Oc1ccc(C(=O)NC2CCN(c3ncnc4c3CCCC4)CC2)cn1`, for which the NF-kB reporter in test [1] (setting [4]) amounted to 1.15 ± 0.086; in test [1] (agonist: LPS 0.1 ug/mL), 1.14 ± 0.086; in test [1] (agonist: MPLA […]), 0.985 ± 0.031. Also, the IRF reporter in test [2] (agonist: 3'3'-cGAMP 10 ug/mL) was determined as 0.939 ± 0.055; in test [2] (agonist: LPS 0.1 ug/mL) it was 1.06 ± 0.083; in test [2] (agonist: MPLA […]), 1.04 ± 0.11. The viability score in test [3] is 0.997 (active).
With `C[C@]1(O)C[C@@H](c2nc(-c3ccc4ccc(-c5ccccc5)nc4c3)c3c(N)nccn32)C1`, the NF-kB reporter in test [1] (setting [4]) worked out at 0.797 ± 0.04; in test [1] (agonist: LPS 0.1 ug/mL), 1.26 ± 0.1; in test [1] (agonist: MPLA […]) it was 0.899 ± 0.08. The IRF reporter in test [2] (agonist: 3'3'-cGAMP 10 ug/mL) worked out at 0.593 ± 0.055; in test [2] (agonist: LPS 0.1 ug/mL), 0.971 ± 0.072; in test [2] (agonist: MPLA […]) it was 0.958 ± 0.17. In addition, in test [3], the viability score is 1 (active).
As to `CCOc1ccc2nc(NC(=O)c3ccc(Br)cc3F)sc2c1`, the NF-kB reporter in test [1] (setting [4]) came to 1.15 ± 0.095; in test [1] (agonist: LPS 0.1 ug/mL) it was 1.1 ± 0.098; in test [1] (agonist: MPLA […]), 1 ± 0.041. Moreover, the IRF reporter in test [2] (agonist: 3'3'-cGAMP 10 ug/mL) came to 0.873 ± 0.071; in test [2] (agonist: LPS 0.1 ug/mL) it was 1.05 ± 0.067; in test [2] (agonist: MPLA […]), 0.946 ± 0.15. In addition, the viability score in test [3] was 0.994 (active).
